What follows are compounds tested on TESK1. Conditions: concentration: 1 μM, replicates: in singlicate; n = 1.
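Also: KINOMEscan kinase panel screen.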

Point of comparison: `O=C(Nc1n[nH]c2nc(-c3ccco3)c(Br)cc12)c1ccc(CN2CCCC2)cc1.O=C(O)[C@H](O)[C@@H](O)C(=O)O` [SB-742352], “%Inh” value 8%. Against it:
- CN1CCC(n2cnc(-c3ccc(F)cc3)c2-c2ccnc(NC3CCNCC3)n2)CC1 [SB-229482] — lower, 7%
- COc1cc2ncnc(Nc3ccc(OCc4ccccc4Br)c(Cl)c3)c2cc1OC.Cl [GI261590] — higher, 33%
- CC(=O)Nc1n[nH]c2ncc(-c3ccccc3)cc12 [SB-548492] — lower, 6%
- CNc1nccc(-c2c(-c3ccc(F)cc3)ncn2C2CCN(C)CC2)n1 [SB-222903] — lower, 3%
- O=C(Nc1ccccc1F)NC1CCN(c2ccnc(Nc3ccc(F)cc3)n2)C1 (centres unmarked) [GSK1379722] — higher, 16%
- O=C(NCCCN1CCCC1=O)c1cnc(NCc2cc(Cl)ccc2Cl)nc1NC1CCNCC1 — lower, 2%
- O=c1cc(N2CCOCC2)nc2n(Cc3cccc(Cl)c3)ccn12 [GSK2296823] — lower, 0%
- Nc1n[nH]c2nnc(-c3ccccc3)cc12 [SB-517389] — higher, 27%
- Nc1nc(-c2cccnc2)c(-c2ccnc3ccccc23)s1 [GW684083] — lower, 0%
- c1ccc(-c2ccc3c(-c4ccnc(Nc5ccc6c(c5)OCCO6)n4)cnn3n2)cc1 [GW818941] — higher, 12%
- Nc1nc(-c2ccc3c(N)n[nH]c3c2)cc(N2CCC[C@@H](C(=O)Nc3ccccc3)C2)n1.O=C(O)C(F)(F)F.O=C(O)C(F)(F)F [GSK2288359] — higher, 18%
- COC(=O)c1cccc(NC(=O)NCCNc2ccnc(Nc3ccc(F)cc3)n2)c1 [GSK1379883] — higher, 23%
- COC(=O)c1c(-c2ccccc2)c2cc(Cl)ccc2c(=O)n1Cc1ccc(S(C)(=O)=O)cc1 — lower, 0%
- FC(F)(F)c1ccc(-c2cc(-c3c[nH]nc3-c3ccccn3)ccn2)cc1 [GW599550] — higher, 17%
- COc1ccc(NC(=O)c2ccc(-c3cc(-c4nnc(C)o4)ccc3C)cc2)cc1 [GW595885] — higher, 24%
- Cl.Cl.c1ccc(-c2cc3ccncc3cc2OC2CCNCC2)cc1 [GSK1122999] — lower, 7%
- CS(=O)(=O)CCNCc1nc(-c2ccc3ncnc(Nc4ccc(OCc5cccc(F)c5)c(Cl)c4)c3c2)cs1.Cl [GW583340] — higher, 80%
- Cn1ccc2ncnc(Oc3ccc(NC(=O)Nc4cccnc4)c(Cl)c3)c21 — lower, 0%
- Fc1cccc(COc2ccc(Nc3ncnc4sc(-c5ccc[nH]5)cc34)cc2Cl)c1 [GW707818] — lower, 5%
- Cl.Cn1ccc(-c2cccc(Nc3ccnc4cc(-c5nccs5)ccc34)c2)n1 [GW525701] — higher, 34%
- CS(=O)(=O)CCNCc1ccc(-c2ccc3ncnc(Nc4ccc(OCc5ccccc5)c(Cl)c4)c3c2)o1.Cl [GW574783] — lower, 4%
- COc1ccc(Nc2nccc(N3CCC(NC(=O)Nc4ccc5c(c4)OCO5)C3)n2)cc1 (centres unmarked) [GSK1379745] — higher, 12%
- Fc1cccc(COc2ccc(Nc3ncnc4nn5ccccc5c34)cc2Cl)c1 [GW689066] — higher, 14%
- Cc1ccc(O)cc1Nc1cc(C(F)(F)F)nc2ccc(-c3ccncc3)cc12 [GW630823] — lower, 6%
- Cl.Fc1ccccc1COc1ccc(Nc2ncnc3ccc(-c4nnc(C(F)(F)F)o4)cc23)cc1Cl [GW424170] — higher, 29%
- Clc1ccc(-c2cc(-c3c[nH]nc3-c3ccccn3)ccn2)cc1 [GW681251] — higher, 12%
- C[C@H]1CC[C@@H](C(=O)Nc2ccccc2)CN1c1cc(-c2ccc3c(N)n[nH]c3c2)nc(N)n1 [GSK2283293] — higher, 26%
- Oc1ccc2ncnc(Nc3ccc(OCc4ccccc4)cc3)c2c1 [GI262866] — lower, 0%
- N#Cc1ccc(Oc2ccc(Nc3ncnc4cc[nH]c34)cc2Cl)cc1 — lower, 5%
- CC(C)(C)c1ccc(-n2cnc3c(N)ncnc32)cc1 [SKF-97263] — lower, 0%
- Cc1ccc(C)c(NC(=O)NCCNc2ccnc(Nc3ccc(F)cc3)n2)c1 [GSK1379878] — higher, 32%
- CCn1c(-c2ccncc2)nc2cnccc21 [SB-735216] — higher, 24%
- COc1ccc(NC(=O)Nc2ccc(C)c(-c3ccc(C(=O)Nc4ccncc4)cc3)c2)cc1 [GSK1398475] — higher, 19%
- Clc1cc(Nc2ncnc3cc[nH]c23)ccc1OCc1ccccn1 — lower, 7%

The compounds below were run on TGFBR1. Conditions: concentration: 1 μM, replicates: in singlicate; n = 1.

Point of comparison: `Cl.Cl.c1ccc(-c2cc3ccncc3cc2OC2CCNCC2)cc1` [GSK1122999], “%Inh” value 2%. Against it:
- CN1CCC(n2cnc(-c3ccc(F)cc3)c2-c2ccnc(NC3CCNCC3)n2)CC1 [SB-229482] — higher, 28%
- COc1cc2ncnc(Nc3ccc(OCc4ccccc4Br)c(Cl)c3)c2cc1OC.Cl [GI261590] — higher, 27%
- CC(=O)Nc1n[nH]c2ncc(-c3ccccc3)cc12 [SB-548492] — lower, 0%
- CNc1nccc(-c2c(-c3ccc(F)cc3)ncn2C2CCN(C)CC2)n1 [SB-222903] — higher, 24%
- O=C(Nc1ccccc1F)NC1CCN(c2ccnc(Nc3ccc(F)cc3)n2)C1 (centres unmarked) [GSK1379722] — higher, 25%
- O=C(NCCCN1CCCC1=O)c1cnc(NCc2cc(Cl)ccc2Cl)nc1NC1CCNCC1 — lower, 0%
- O=c1cc(N2CCOCC2)nc2n(Cc3cccc(Cl)c3)ccn12 [GSK2296823] — lower, 0%
- Nc1n[nH]c2nnc(-c3ccccc3)cc12 [SB-517389] — lower, 0%
- O=C(Nc1n[nH]c2nc(-c3ccco3)c(Br)cc12)c1ccc(CN2CCCC2)cc1.O=C(O)[C@H](O)[C@@H](O)C(=O)O [SB-742352] — lower, 0%
- Nc1nc(-c2cccnc2)c(-c2ccnc3ccccc23)s1 [GW684083] — higher, 5%
- c1ccc(-c2ccc3c(-c4ccnc(Nc5ccc6c(c5)OCCO6)n4)cnn3n2)cc1 [GW818941] — higher, 11%
- Nc1nc(-c2ccc3c(N)n[nH]c3c2)cc(N2CCC[C@@H](C(=O)Nc3ccccc3)C2)n1.O=C(O)C(F)(F)F.O=C(O)C(F)(F)F [GSK2288359] — higher, 22%
- COC(=O)c1cccc(NC(=O)NCCNc2ccnc(Nc3ccc(F)cc3)n2)c1 [GSK1379883] — higher, 13%
- COC(=O)c1c(-c2ccccc2)c2cc(Cl)ccc2c(=O)n1Cc1ccc(S(C)(=O)=O)cc1 — higher, 7%
- COc1ccc(NC(=O)c2ccc(-c3cc(-c4nnc(C)o4)ccc3C)cc2)cc1 [GW595885] — higher, 6%
- CS(=O)(=O)CCNCc1nc(-c2ccc3ncnc(Nc4ccc(OCc5cccc(F)c5)c(Cl)c4)c3c2)cs1.Cl [GW583340] — lower, 0%
- Cn1ccc2ncnc(Oc3ccc(NC(=O)Nc4cccnc4)c(Cl)c3)c21 — lower, 0%
- Fc1cccc(COc2ccc(Nc3ncnc4sc(-c5ccc[nH]5)cc34)cc2Cl)c1 [GW707818] — higher, 37%
- Cl.Cn1ccc(-c2cccc(Nc3ccnc4cc(-c5nccs5)ccc34)c2)n1 [GW525701] — higher, 12%
- CS(=O)(=O)CCNCc1ccc(-c2ccc3ncnc(Nc4ccc(OCc5ccccc5)c(Cl)c4)c3c2)o1.Cl [GW574783] — higher, 11%
- COc1ccc(Nc2nccc(N3CCC(NC(=O)Nc4ccc5c(c4)OCO5)C3)n2)cc1 (centres unmarked) [GSK1379745] — higher, 8%
- Fc1cccc(COc2ccc(Nc3ncnc4nn5ccccc5c34)cc2Cl)c1 [GW689066] — lower, 0%
- Cc1ccc(O)cc1Nc1cc(C(F)(F)F)nc2ccc(-c3ccncc3)cc12 [GW630823] — higher, 5%
- Cl.Fc1ccccc1COc1ccc(Nc2ncnc3ccc(-c4nnc(C(F)(F)F)o4)cc23)cc1Cl [GW424170] — lower, 0%
- C[C@H]1CC[C@@H](C(=O)Nc2ccccc2)CN1c1cc(-c2ccc3c(N)n[nH]c3c2)nc(N)n1 [GSK2283293] — higher, 14%
- Oc1ccc2ncnc(Nc3ccc(OCc4ccccc4)cc3)c2c1 [GI262866] — lower, 0%
- N#Cc1ccc(Oc2ccc(Nc3ncnc4cc[nH]c34)cc2Cl)cc1 — lower, 1%
- CC(C)(C)c1ccc(-n2cnc3c(N)ncnc32)cc1 [SKF-97263] — lower, 0%
- Cc1ccc(C)c(NC(=O)NCCNc2ccnc(Nc3ccc(F)cc3)n2)c1 [GSK1379878] — lower, 0%
- CCn1c(-c2ccncc2)nc2cnccc21 [SB-735216] — lower, 0%
- COc1ccc(NC(=O)Nc2ccc(C)c(-c3ccc(C(=O)Nc4ccncc4)cc3)c2)cc1 [GSK1398475] — higher, 3%
- Clc1cc(Nc2ncnc3cc[nH]c23)ccc1OCc1ccccn1 — higher, 15%
